Test results as given in PubChem BioAssay (NCATS).
Where “and” joins values, the source holds several entries; their conditions need not be identical. Equal entries are not always repeated. Inconclusive results are not listed. Calls of active or inactive are those of the source. Unless noted, the call rests on the fitted dose curve; in most records, active means well fitted curve in the direction sought with a large enough effect; inconclusive means small, poorly fitted or top-dose-only effect, or another doubt; inactive means no such curve, though single readings can be large; an effect the other way counts as inactive or inconclusive. Starred links: 1 amine or outer side, 2 acyl side, 3 side chain; linkers in the order of their positions; H or OH if unused. Positions of bridges follow the written chain, without caps; N, C: chain ends. Non-standard residues stand in square brackets, D forms with d. Residues, ends and D or L forms follow the SMILES beside them. Chains are numbered I, II in the order given. Actinocin(9to1) = Cc1c2oc3c(C)ccc(C(=O)[*:1])c3nc-2c(C(=O)[*:2])c(N)c1=O; NMeV = CN[CH](C(=O)O)C(C)C; Sar = CNCC(=O)O

Key:
[1] = qHTS profiling of the MIPE4 collection as inhibitors of Plasmodium falciparum (3D7) proliferation (AID 743344; call rule not given here;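 further: scaled between DMSO vehicle wells and 0.29 µM artemisinin as full inhibition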); details: P. falciparum 3D7 in erythrocytes, SYBR Green DNA fluorescence, 72 h; at 28.5 µM unless noted
Procedure, shortened: (§1)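 Parasite DNA was quantified by SYBR Green I fluorescence (ex 485, em 535 nm) after overnight lysis in saponin/Triton buffer at room temperature. Cultures at 0.3% parasitemia and 2.5% hematocrit were first exposed to compound for 72 h at 37 C; signals were normalised to artemisinin (0.29 uM) and vehicle wells.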

[2] = qHTS profiling of the MIPE4 collection as inhibitors of Plasmodium falciparum (DD2) proliferation (AID 743345; call rule not given here); details: P. falciparum Dd2 in erythrocytes, SYBR Green DNA, 72 h; at 28.5 µM unless noted
Procedure, shortened: as §1

[3] = qHTS profiling of the MIPE4 collection as inhibitors of Plasmodium falciparum (DD2) proliferation (Rep 2) (AID 743346; call rule not given here); details: P. falciparum Dd2 in erythrocytes, SYBR Green DNA, 72 h; at 28.5 µM unless noted
Procedure, shortened: as §1

[4] = qHTS profiling of the MIPE4 collection as inhibitors of Plasmodium falciparum (HB3) proliferation (AID 743347; call rule not given here;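 further: plate controls were DMSO vehicle wells for no effect and artemisinin wells for full effect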); details: P. falciparum HB3 in erythrocytes, SYBR Green DNA, 72 h; at 28.5 µM unless noted
Procedure, shortened: as §1

[5] = High-throughput drug toxicity screening in the BPDCN cell line Gen2.2 (AID 1224824; call rule not given here;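 further: cells exposed to compounds for 48 h before reading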); details: Gen2.2 BPDCN cells; at 45.8 µM (top of the series) unless noted
Procedure, shortened: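 Gen2.2 cells (500/well) in phenol red-free RPMI with 10% FBS were exposed to compounds for 48 h at 37 °C, 5% CO2. Viability was read by CellTiter-Glo luminescence and normalized to DMSO (100%) and 9.2 uM bortezomib (0%).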

[6] = High-throughput drug toxicity screening in the BPDCN cell line Cal-1 (AID 1224825; call rule not given here); details: Cal-1 BPDCN cell viability, qHTS; at 45.8 µM (top of the series) unless noted
Procedure, shortened: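 Viability of the BPDCN line Cal-1 is measured as ATP-based luminescence (CellTiter-Glo) following 48 h incubation with compounds. Percent activity uses DMSO-treated wells as 100% and 9.2 uM bortezomib as 0%.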

[7] = qHTS assay for measurement of the activity of small molecule inhibitors on Zika virus induced Caspase-3 activity in human iPSC derived neural progenitor cells (hNPCs) (AID 1224857); further: % of control where 0% means no effect; nearly all actives have a fitted effect of over 65% in size
Procedure, shortened: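 Values are percent inhibition of virus-induced caspase-3/7 signal, scaled between uninfected cells and ZIKV-infected cells. Infection used 2 FFU/cell for 6 h after 1 h compound exposure.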

[8] = qHTS Screen of the MIPE 4.0 Collection Against Ewings Sarcoma (RDES) (AID 1259252); further: nearly all actives have a fitted effect of over 35% in size; further: potency means the concentration at half of the fitted maximal effect
Procedure, shortened: (§2)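 Compound titrations go onto adherent log-phase cells 4 h after seeding, incubate 48 h at 37C, then CellTiter-Glo luminescence reports viability relative to DMSO and cell-free controls.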

[9] = qHTS Screen of the MIPE 4.0 Collection Against Ewings Sarcoma (TC71) (AID 1259253); further: nearly all actives have a fitted effect of over 40% in size; further: potency means the concentration at half of the fitted maximal effect
Procedure, shortened: as §2

[10] = qHTS Screen of the MIPE 4.0 Collection Against Ewings Sarcoma (EW8) (AID 1259255); further: nearly all actives have a fitted effect of over 35% in size; further: potency means the concentration at half of the fitted maximal effect;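 on viability: 100% = DMSO-treated cells and 0% = medium-only wells without cells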
Procedure, shortened: as §2

[11] = qHTS Screen of the MIPE 4.0 Collection Against Ewings Sarcoma (TC32) (AID 1259256); further: nearly all actives have a fitted effect of over 45% in size; further: potency means the concentration at half of the fitted maximal effect
Procedure, shortened: as §2

[12] = P-glycoprotein substrates identified in KB-3-1 adenocarcinoma cell line, qHTS therapeutic library screen (AID 1346986); further: nearly all actives have a fitted effect of over 60% in size;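 further: potency means the concentration at half of the fitted maximal effect; potency is for cytotoxicity meaning loss of cell viability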
Procedure, shortened: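 Using luminescence to quantify ATP, parental and P-gp-overexpressing KB cells were compared after 72 h compound titration. KB-8-5-11 was also run with the P-gp inhibitor tariquidar.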

[13] = P-glycoprotein substrates identified in KB-8-5-11 adenocarcinoma cell line, qHTS therapeutic library screen (AID 1346987); further: nearly all actives have a fitted effect of over 65% in size; further: potency means the concentration at half of the fitted maximal effect
Procedure, shortened: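 In this qHTS, P-gp-rich KB-8-5-11 cells received library compounds across a concentration range. Viability was quantified by luminescence after 72 h at 37 degree C.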

[14] = qHTS assay for measurement of the activity of small molecule inhibitors on Zika virus induced Caspase-3 activity in human astrocytoma cells (AID 1224859);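 further: plate controls were ZIKV-infected untreated cells for no effect and uninfected cells for full effect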
Procedure, shortened: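 Compound added 1 h pre-infection; ZIKV 2 FFU/cell on SNB-19 cells, 6 h, 37 C/5% CO2. Caspase-Glo 3/7 luminescence; values as % inhibition of ZIKV-induced caspase activity.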

[15] = qHTS profiling for inhibitors of Plasmodium falciparum (3D7) proliferation (AID 743322);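 further: infected erythrocytes exposed to compound for 72 h before lysis; 100% = DMSO vehicle wells and 0% = 0.29 µM artemisinin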; details: P. falciparum 3D7 proliferation; at 28.7 µM (top of the series)
Procedure, shortened: as §1

[16] = qHTS profiling for inhibitors of Plasmodium falciparum (DD2) proliferation (AID 743323; call rule not given here); details: lower = more inhibition; at 28.7 µM (top of the series)
Procedure, shortened: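 P. falciparum Dd2-infected erythrocytes (0.3% parasitemia, 2.5% hematocrit) exposed 72 h at 37 C, 5% CO2. Lysis with SYBR Green, overnight at room temperature, fluorescence 485/535 nm; normalized to 0.29 uM artemisinin and DMSO.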

[17] = qHTS profiling for inhibitors of Plasmodium falciparum (HB3) proliferation (AID 743324); details: Plasmodium falciparum HB3 blood-stage proliferation; at 28.7 µM (top of the series);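 further: 100% = DMSO vehicle wells and 0% = artemisinin-treated control wells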
Procedure, shortened: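 SYBR Green fluorescence (485 ex/535 em) of lysed cultures, incubated overnight at room temperature in the dark, quantifies parasite DNA. Infected erythrocytes at 0.3% parasitemia and 2.5% hematocrit were exposed 72 h; values normalized to DMSO and 0.29 uM artemisinin controls.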

Row | SMILES | parasite growth, % of DMSO control [1] | parasite growth remaining, % of DMSO control (lower = more inhibition) [2] | parasite growth, % of control (lower = inhibition) [3] [%] | growth, % of control [4] | cell viability, % of control (lower = more cytotoxic) [5] | viability (% of control) [6] | Potency [7] | Potency [8] | Potency [9] | Potency [10] | Potency [11] | Potency [12] | Potency [13] | Potency [14] | remaining parasite growth % (stronger effect = lower value) [15] [%] | activity, percent of control [16] [%] | remaining proliferation (% of control), lower = more inhibition [17] [%] | outcome [12] | outcome [13]
1 | CON=C(C(=O)N[C@@H]1C(=O)N2C(C(=O)O)=C(CSC(=O)c3ccco3)CS[C@H]12)c1csc(N)n1 | 88.2% | 101% | 71 | 53.4% | 7.56% | 8.07% | inactive | inactive | inactive | inactive | inactive | inactive | inactive |  |  |  |  |  | 
2 | COC1=C(OC)C(=O)C(CC=C(C)CCC=C(C)CCC=C(C)CCC=C(C)CCC=C(C)CCC=C(C)CCC=C(C)CCC=C(C)CCC=C(C)CCC=C(C)C)=C(C)C1=O | 94.3% | 46.1% | 131 | 97.8% | 125% | 111% | inactive | inactive | inactive | inactive | inactive |  | inactive |  |  |  |  |  | 
3 | N#CC(=C(O)c1ccc(Cl)cc1Cl)c1nc2cc(Cl)ccc2c(=O)[nH]1 | 36.6% | 99.7% | 99 | 74% | 34.3% | 95.9% | inactive |  | inactive | inactive | inactive |  | inactive | inactive |  |  |  |  | 
4 | COc1cc(O)c2c(c1)C1OC1C[C@H](O)[C@H](O)C(=O)C=CC[C@H](C)OC2=O (stereo partly drawn) | 5.71% | 10.6% | 6.84 | 2.42% | 3.33% | 5.65% | inactive |  | 11.8 µM (active) | 7.43 µM (active) | 7.43 µM (active) |  |  | inactive |  |  |  |  | 
5 | Cc1cnc(Nc2ccc(N3CCN(C)CC3)cc2)nc1Nc1cccc(S(=O)(=O)NC(C)(C)C)c1 | 5.3% | 8.81% | 12.4 | 3.11% | 2.75% | 1.93% | inactive | 2.64 µM (active) | 2.64 µM (active) | 2.09 µM (active) | 2.35 µM (active) | 3.26 µM (active) | 11.8 µM (active) and 7.31 µM (active) |  |  |  |  |  | 
6 | Cc1c2oc3c(C)ccc(C(=O)NC4C(=O)NC(C(C)C)C(=O)N5CCCC5C(=O)N(C)CC(=O)N(C)C(C(C)C)C(=O)OC4C)c3nc-2c(C(=O)NC2C(=O)NC(C(C)C)C(=O)N3CCCC3C(=O)N(C)CC(=O)N(C)C(C(C)C)C(=O)OC2C)c(N)c1=O (stereo not drawn) (I: TVP[Sar][NMeV] / II: TVP[Sar][NMeV]; ester I:1-I:C, II:1-II:C; linker I:N-II:N via Actinocin(9to1); configuration not given here) | 3.86% |  | 15.2 | 2.3% | 2.59% | 1.96% | inactive | inactive | inactive | inactive | inactive |  | 0.187 µM (active) |  | -4 | -2.06 | -1.93 |  | 
7 | CC(Cc1ccc(O)c(O)c1)(NN)C(=O)O (stereo not drawn) | 54.5% | 15.4% | 75.5 | 54.9% | 108% | 91.3% | inactive |  | inactive | inactive | 23.5 µM (active) |  | inactive | inactive |  |  |  |  | 
8 | C=C1C(=CC=C2CCC[C@]3(C)[C@@H]([C@H](C)CCCC(C)(C)O)CC[C@@H]23)C[C@@H](O)C[C@@H]1O | 15.5% | 95.2% | 22.4 | 9.14% | 20.5% | 6.91% | inactive | 2.64 µM (active) | 2.96 µM (active) | 5.26 µM (active) | 3.72 µM (active) |  | inactive |  |  |  |  |  | 
9 | CC(C)(C)c1nc2c3cc[nH]c(=O)c3c3cc(F)ccc3c2[nH]1 | 59.4% | 94.4% | 62 | 58.6% | 20.2% | 26.4% | inactive | 4.18 µM (active) | 5.9 µM (active) | 4.69 µM (active) | 4.18 µM (active) | 7.31 µM (active) | 5.17 µM (active) |  |  |  |  |  | 
10 | CCN1CCN(C(=O)N[C@H](C(=O)N[C@@H]2C(=O)N3C(C(=O)O)=C(CSc4nnnn4C)CS[C@@H]23)c2ccc(O)cc2)C(=O)C1=O | 91.3% [at 9.64 µM] | 95.9% [at 9.64 µM] |  | 90.1% [at 9.64 µM] | 149% [at 15.3 µM] | 113% [at 15.3 µM] | inactive | inactive | inactive | inactive | inactive |  |  |  |  |  |  | inactive [at 9.29 µM] | inactive [at 9.29 µM]
11 | C[N+](C)([O-])CCNc1ccc(NCC[N+](C)(C)[O-])c2c1C(=O)c1c(O)ccc(O)c1C2=O |  |  |  |  | 105% | 19.7% | inactive | 18.7 µM (active) | 16.6 µM (active) | 20.9 µM (active) | inactive |  |  |  |  |  |  |  | 
12 | Oc1cc(-c2nc(-c3ccccc3)[nH]c2-c2ccncc2)ccc1Cl | 5.77% | 9.67% |  | 3.61% | 3.91% | 5.51% | inactive | 18.7 µM (active) | 26.4 µM (active) | 23.5 µM (active) | 18.7 µM (active) |  |  |  |  |  |  |  | 
13 | O=C(O)C[C@H](O)C[C@H](O)C=Cc1c(C2CC2)nc2ccccc2c1-c1ccc(F)cc1 | 94% | 92.7% | 67 | 86.6% | 4.71% | 38.9% | inactive |  |  | 3.72 µM (active) | 1.05 µM (active) |  | 7.43 µM (active) | inactive |  |  |  |  | 
14 | COc1cc2c(Nc3ccc(Cl)c(Cl)c3F)ncnc2cc1OCC1C[C@@H]2CN(C)C[C@H]2C1 | 6.7% | 7.75% | 18.3 | 7.13% | 2.56% | 2.8% | inactive |  |  | 11.8 µM (active) | 13.2 µM (active) |  | 18.7 µM (active) | inactive |  |  |  |  | 
